{
  "source": "the supplement of paper PMC8728848",
  "assay_in_all_cases": "glycan array binding signal (z-score within array); higher = stronger binding",
  "details_in_all_cases": "glycan notation: IUPAC condensed, linker removed",
  "key": {"[1]": {"target": "Fuc(a1-2)[GalNAc(a1-3)]Gal(b1-3)GlcNAc(b1-3)GalNAc", "method_in_brief": "(§1)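 Arrays were curated from the Consortium for Functional Glycomics database, 3228 in total, and kept only where the protein sequence was available. Binding is expressed as a within-array Z-score. This score was averaged across arrays of the same protein sequence at different concentrations or buffers and across linkers, and negative values can be read as non-binding.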"}, "[2]": {"target": "Fuc(a1-2)[GalNAc(a1-3)]Gal(b1-4)Glc", "method_in_brief": "as §1"}, "[3]": {"target": "Fuc(a1-3)[Gal3S(b1-4)]GlcNAc6S", "method_in_brief": "as §1"}, "Gal(a1-3)Gal(b1-4)GlcNAc": {"target": "Gal(a1-3)Gal(b1-4)GlcNAc", "method_in_brief": "as §1"}, "Gal(a1-6)Glc": {"target": "Gal(a1-6)Glc", "method_in_brief": "as §1"}, "[4]": {"target": "Gal(b1-3)GlcNAc(a1-6)Gal(b1-4)GlcNAc", "method_in_brief": "as §1"}, "[5]": {"target": "Gal(b1-3)[Fuc(a1-4)]GlcNAc(b1-6)GalNAc", "method_in_brief": "as §1"}, "Gal(b1-4)Glc": {"target": "Gal(b1-4)Glc", "method_in_brief": "as §1"}, "[6]": {"target": "Gal(b1-4)GlcNAc(b1-2)Man(a1-3)[Gal(b1-4)GlcNAc(b1-2)Man(a1-6)][GlcNAc(b1-4)]Man(b1-4)GlcNAc(b1-4)[Fuc(a1-6)]GlcNAc", "method_in_brief": "as §1"}, "[7]": {"target": "Gal(b1-4)GlcNAc(b1-2)Man(a1-6)[GlcNAc(b1-2)Man(a1-3)]Man(b1-4)GlcNAc(b1-4)GlcNAc", "method_in_brief": "as §1"}, "[8]": {"target": "Gal(b1-4)GlcNAc(b1-2)Man(a1-6)[Man(a1-3)]Man(b1-4)GlcNAc(b1-4)GlcNAc", "method_in_brief": "as §1"}, "[9]": {"target": "Gal(b1-4)GlcNAc(b1-2)[Gal(b1-4)GlcNAc(b1-6)]Man(a1-6)[Gal(b1-4)GlcNAc(b1-2)Man(a1-3)]Man(b1-4)GlcNAc(b1-4)GlcNAc", "method_in_brief": "as §1"}, "[10]": {"target": "Gal(b1-4)GlcNAc(b1-3)Gal(b1-4)GlcNAc", "method_in_brief": "as §1"}, "[11]": {"target": "Gal(b1-4)GlcNAc(b1-3)Gal(b1-4)GlcNAc(b1-2)Man(a1-3)[Gal(b1-4)GlcNAc(b1-3)Gal(b1-4)GlcNAc(b1-2)Man(a1-6)]Man(b1-4)GlcNAc(b1-4)GlcNAc", "method_in_brief": "as §1"}, "[12]": {"target": "Gal(b1-4)GlcNAc(b1-3)Gal(b1-4)GlcNAc(b1-2)[Gal(b1-4)GlcNAc(b1-3)Gal(b1-4)GlcNAc(b1-6)]Man(a1-6)[Gal(b1-4)GlcNAc(b1-3)Gal(b1-4)GlcNAc(b1-2)Man(a1-3)]Man(b1-4)GlcNAc(b1-4)[Fuc(a1-6)]GlcNAc", "method_in_brief": "as §1"}, "[13]": {"target": "Gal(b1-4)GlcNAc(b1-3)Gal(b1-4)GlcNAc(b1-3)Gal(b1-4)GlcNAc(b1-2)[Gal(b1-4)GlcNAc(b1-3)Gal(b1-4)GlcNAc(b1-3)Gal(b1-4)GlcNAc(b1-6)]Man(a1-6)[Gal(b1-4)GlcNAc(b1-3)Gal(b1-4)GlcNAc(b1-3)Gal(b1-4)GlcNAc(b1-2)Man(a1-3)]Man(b1-4)GlcNAc(b1-4)[Fuc(a1-6)]GlcNAc", "method_in_brief": "as §1"}, "[14]": {"target": "Gal(b1-4)GlcNAc(b1-3)Gal(b1-4)GlcNAc(b1-3)Gal(b1-4)GlcNAc(b1-3)Gal(b1-4)GlcNAc(b1-2)Man(a1-3)[Gal(b1-4)GlcNAc(b1-3)Gal(b1-4)GlcNAc(b1-3)Gal(b1-4)GlcNAc(b1-3)Gal(b1-4)GlcNAc(b1-2)Man(a1-6)]Man(b1-4)GlcNAc(b1-4)GlcNAc", "method_in_brief": "as §1"}, "[15]": {"target": "Gal(b1-4)GlcNAc(b1-3)Gal(b1-4)GlcNAc(b1-3)Gal(b1-4)GlcNAc(b1-3)Gal(b1-4)GlcNAc(b1-2)[Gal(b1-4)GlcNAc(b1-3)Gal(b1-4)GlcNAc(b1-3)Gal(b1-4)GlcNAc(b1-3)Gal(b1-4)GlcNAc(b1-6)]Man(a1-6)[Gal(b1-4)GlcNAc(b1-3)Gal(b1-4)GlcNAc(b1-3)Gal(b1-4)GlcNAc(b1-3)Gal(b1-4)GlcNAc(b1-2)Man(a1-3)]Man(b1-4)GlcNAc(b1-4)[Fuc(a1-6)]GlcNAc", "method_in_brief": "as §1"}, "[16]": {"target": "Gal(b1-4)GlcNAc(b1-3)Gal(b1-4)GlcNAc(b1-3)Gal(b1-4)GlcNAc(b1-3)Gal(b1-4)GlcNAc(b1-3)Gal(b1-4)GlcNAc(b1-2)Man(a1-3)[Gal(b1-4)GlcNAc(b1-3)Gal(b1-4)GlcNAc(b1-3)Gal(b1-4)GlcNAc(b1-3)Gal(b1-4)GlcNAc(b1-3)Gal(b1-4)GlcNAc(b1-2)Man(a1-6)]Man(b1-4)GlcNAc(b1-4)GlcNAc", "method_in_brief": "as §1"}, "[17]": {"target": "Gal(b1-4)GlcNAc(b1-3)Gal(b1-4)GlcNAc(b1-3)Gal(b1-4)GlcNAc(b1-3)Gal(b1-4)GlcNAc(b1-3)Gal(b1-4)GlcNAc(b1-2)Man(a1-3)[Gal(b1-4)GlcNAc(b1-3)Gal(b1-4)GlcNAc(b1-3)Gal(b1-4)GlcNAc(b1-3)Gal(b1-4)GlcNAc(b1-3)Gal(b1-4)GlcNAc(b1-2)Man(a1-6)]Man(b1-4)GlcNAc(b1-4)[Fuc(a1-6)]GlcNAc", "method_in_brief": "as §1"}, "[18]": {"target": "Gal(b1-4)GlcNAc(b1-3)Gal(b1-4)GlcNAc(b1-3)Gal(b1-4)GlcNAc(b1-3)Gal(b1-4)GlcNAc(b1-3)Gal(b1-4)GlcNAc(b1-2)[Gal(b1-4)GlcNAc(b1-3)Gal(b1-4)GlcNAc(b1-3)Gal(b1-4)GlcNAc(b1-3)Gal(b1-4)GlcNAc(b1-3)Gal(b1-4)GlcNAc(b1-6)]Man(a1-6)[Gal(b1-4)GlcNAc(b1-3)Gal(b1-4)GlcNAc(b1-3)Gal(b1-4)GlcNAc(b1-3)Gal(b1-4)GlcNAc(b1-3)Gal(b1-4)GlcNAc(b1-2)Man(a1-3)]Man(b1-4)GlcNAc(b1-4)[Fuc(a1-6)]GlcNAc", "method_in_brief": "as §1"}, "[19]": {"target": "Gal(b1-4)GlcNAc(b1-6)Gal(b1-4)GlcNAc", "method_in_brief": "as §1"}, "[20]": {"target": "Gal(b1-4)GlcNAc(b1-6)GalNAc", "method_in_brief": "as §1"}, "Gal3S4S(b1-4)GlcNAc": {"target": "Gal3S4S(b1-4)GlcNAc", "method_in_brief": "as §1"}, "Gal6S(b1-4)Glc": {"target": "Gal6S(b1-4)Glc", "method_in_brief": "as §1"}, "Gal6S(b1-4)Glc6S": {"target": "Gal6S(b1-4)Glc6S", "method_in_brief": "as §1"}, "Gal6S(b1-4)GlcNAc": {"target": "Gal6S(b1-4)GlcNAc", "method_in_brief": "as §1"}, "Gal6S(b1-4)GlcNAc6S": {"target": "Gal6S(b1-4)GlcNAc6S", "method_in_brief": "as §1"}, "[21]": {"target": "GalNAc(a1-3)GalNAc(b1-3)Gal(a1-4)Gal(b1-4)Glc", "method_in_brief": "as §1"}, "GalNAc(b1-4)GlcNAc": {"target": "GalNAc(b1-4)GlcNAc", "method_in_brief": "as §1"}},
  "note": "This is one part of a sample in which the strongest signals are shown more often than they occur.",
  "data": [
    {"binder": "Epa23 (Candida glabrata) (protein) MGSSHHHHHHSSGLVPRGSHMIPNPFEGTINNFPSGCSPNHGLYNRGLTMELYNYSYIHPQSIQSYFNTSTLKKMEKGQCWDPSYLDVNYPRTGYKTHNRFAKVNGIDGILDFEFNPTRSCVPSKGQLPQNYNYPLQFTLSNFTMLLYGYFKPKVTAKHTFTIFADDLLFLNFGAGNAFDCCQQQDTIDDFGNYQAYALWGSDTQQNTLTVNLDANIYYPIRMFYNNRDFKGALNMYFTTDESNTKINDFSGYLFNIPDSSEGCPAHISYETECGNVSG", "values": [
      {"measurement": "glycan array binding signal (z-score)", "setting": "[1]", "result": -0.229},
      {"measurement": "glycan array binding signal (z-score)", "setting": "[2]", "result": -0.234},
      {"measurement": "glycan array binding signal (z-score)", "setting": "[3]", "result": -0.161},
      {"measurement": "glycan array binding signal (z-score)", "setting": "Gal(a1-3)Gal(b1-4)GlcNAc", "result": -0.008},
      {"measurement": "glycan array binding signal (z-score)", "setting": "Gal(a1-6)Glc", "result": -0.007},
      {"measurement": "glycan array binding signal (z-score)", "setting": "[4]", "result": -0.078},
      {"measurement": "glycan array binding signal (z-score)", "setting": "[5]", "result": -0.177},
      {"measurement": "glycan array binding signal (z-score)", "setting": "Gal(b1-4)Glc", "result": -0.134},
      {"measurement": "glycan array binding signal (z-score)", "setting": "[6]", "result": -0.232},
      {"measurement": "glycan array binding signal (z-score)", "setting": "[7]", "result": -0.223},
      {"measurement": "glycan array binding signal (z-score)", "setting": "[8]", "result": -0.182},
      {"measurement": "glycan array binding signal (z-score)", "setting": "[9]", "result": 0.12},
      {"measurement": "glycan array binding signal (z-score)", "setting": "[10]", "result": 0.139},
      {"measurement": "glycan array binding signal (z-score)", "setting": "[11]", "result": 0.484},
      {"measurement": "glycan array binding signal (z-score)", "setting": "[12]", "result": 2.44},
      {"measurement": "glycan array binding signal (z-score)", "setting": "[13]", "result": 3.33},
      {"measurement": "glycan array binding signal (z-score)", "setting": "[14]", "result": 2.62},
      {"measurement": "glycan array binding signal (z-score)", "setting": "[15]", "result": 3.79},
      {"measurement": "glycan array binding signal (z-score)", "setting": "[16]", "result": 3.01},
      {"measurement": "glycan array binding signal (z-score)", "setting": "[17]", "result": 2.83},
      {"measurement": "glycan array binding signal (z-score)", "setting": "[18]", "result": 4.71},
      {"measurement": "glycan array binding signal (z-score)", "setting": "[19]", "result": 1.43},
      {"measurement": "glycan array binding signal (z-score)", "setting": "[20]", "result": 0.008},
      {"measurement": "glycan array binding signal (z-score)", "setting": "Gal3S4S(b1-4)GlcNAc", "result": -0.241},
      {"measurement": "glycan array binding signal (z-score)", "setting": "Gal6S(b1-4)Glc", "result": 6.7},
      {"measurement": "glycan array binding signal (z-score)", "setting": "Gal6S(b1-4)Glc6S", "result": 11.8},
      {"measurement": "glycan array binding signal (z-score)", "setting": "Gal6S(b1-4)GlcNAc", "result": 5.69},
      {"measurement": "glycan array binding signal (z-score)", "setting": "Gal6S(b1-4)GlcNAc6S", "result": 13.5},
      {"measurement": "glycan array binding signal (z-score)", "setting": "[21]", "result": -0.137},
      {"measurement": "glycan array binding signal (z-score)", "setting": "GalNAc(b1-4)GlcNAc", "result": -0.168}
    ]}
  ]
}
